Common to all, as to parameters: scale not given: direction of the effect not stated beside the values
Assay [1] addresses Protein translocase subunit SecA (Escherichia coli (strain K12)) (UniProt P10408). In words: Assay to Identify E. coli SecA ATPase Inhibitors. Conditions: 30 µM. It is filed as functional.
The target of assay [2] is T1, Ubiquitin-activating enzyme e1, putative (Leishmania donovani (strain BPK282A1)) (UniProt E9BSI1).
T1 sequence (whole entry): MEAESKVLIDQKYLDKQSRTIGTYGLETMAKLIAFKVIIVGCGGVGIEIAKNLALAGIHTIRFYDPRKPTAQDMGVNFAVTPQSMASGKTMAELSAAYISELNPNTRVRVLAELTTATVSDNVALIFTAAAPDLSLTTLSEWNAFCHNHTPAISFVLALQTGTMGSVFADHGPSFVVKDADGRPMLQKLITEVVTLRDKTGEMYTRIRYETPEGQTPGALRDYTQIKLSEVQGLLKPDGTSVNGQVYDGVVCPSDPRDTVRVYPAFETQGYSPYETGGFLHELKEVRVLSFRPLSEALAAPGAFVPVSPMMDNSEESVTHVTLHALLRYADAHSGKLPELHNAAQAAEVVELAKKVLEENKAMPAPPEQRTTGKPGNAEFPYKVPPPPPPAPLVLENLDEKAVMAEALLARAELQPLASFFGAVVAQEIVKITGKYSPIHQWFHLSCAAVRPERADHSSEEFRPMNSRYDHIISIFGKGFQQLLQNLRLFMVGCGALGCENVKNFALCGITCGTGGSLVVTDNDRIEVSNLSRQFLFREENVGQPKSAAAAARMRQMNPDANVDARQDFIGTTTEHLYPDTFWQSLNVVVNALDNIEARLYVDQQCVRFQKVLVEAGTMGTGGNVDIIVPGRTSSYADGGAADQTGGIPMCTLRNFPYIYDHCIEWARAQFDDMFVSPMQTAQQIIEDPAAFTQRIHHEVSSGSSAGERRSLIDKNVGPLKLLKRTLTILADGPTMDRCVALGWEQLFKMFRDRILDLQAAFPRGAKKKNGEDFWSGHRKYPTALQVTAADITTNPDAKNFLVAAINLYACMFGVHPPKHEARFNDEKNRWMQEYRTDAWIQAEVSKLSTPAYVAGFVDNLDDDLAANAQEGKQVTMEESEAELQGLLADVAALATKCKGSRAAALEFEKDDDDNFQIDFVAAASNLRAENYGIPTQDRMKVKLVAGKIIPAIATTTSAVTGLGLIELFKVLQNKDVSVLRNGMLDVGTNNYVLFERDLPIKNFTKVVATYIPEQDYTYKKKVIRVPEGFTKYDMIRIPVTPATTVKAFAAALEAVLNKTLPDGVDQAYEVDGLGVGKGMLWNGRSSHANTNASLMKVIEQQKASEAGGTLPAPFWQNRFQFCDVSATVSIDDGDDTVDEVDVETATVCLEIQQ
In words: Leishmania donovani Ubiquitin Activating Enzyme (LdE1). It counts as functional. Conditions: 30 µM.

Assay [3] addresses Sialic acid-binding Ig-like lectin 9 (Homo sapiens) (UniProt Q9Y336). In words: Hs-Siglec9 ALPHAscreen SOP 20170721. As to conditions: 10 µM. (In general: Alpha assays give light when donor and acceptor beads are brought close together.)
The test system of assay [4] is Trypanosoma cruzi. In words: Trypanosoma cruzi phosphomannomutase and mannose-1-phosphate guanylyltransferase assay. Conditions: 10 µM. It counts as functional.
The target of assay [5] is T2, Arginase-2, mitochondrial (Homo sapiens) (UniProt P78540).
T2 sequence (whole entry): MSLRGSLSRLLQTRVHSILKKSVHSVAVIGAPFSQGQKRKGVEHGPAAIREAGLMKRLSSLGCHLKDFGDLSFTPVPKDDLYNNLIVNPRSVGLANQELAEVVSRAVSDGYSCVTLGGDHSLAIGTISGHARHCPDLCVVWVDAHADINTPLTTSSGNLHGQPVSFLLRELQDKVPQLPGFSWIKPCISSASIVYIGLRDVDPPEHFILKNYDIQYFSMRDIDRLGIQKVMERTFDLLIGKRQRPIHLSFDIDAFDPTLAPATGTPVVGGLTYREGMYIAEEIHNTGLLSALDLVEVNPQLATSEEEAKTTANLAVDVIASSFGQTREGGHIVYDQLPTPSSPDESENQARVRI
In words: in vitro enzyme assay to detect the production of urea directly proportional to the activity of Arginase II. Further: in the data most compounds retested in dose-response had high values. As to conditions: 33.3 µM. It counts as functional.

Assay [6] concerns the target T3, Proteasome subunit beta (Trypanosoma cruzi) (UniProt O96673).
T3 sequence (whole entry): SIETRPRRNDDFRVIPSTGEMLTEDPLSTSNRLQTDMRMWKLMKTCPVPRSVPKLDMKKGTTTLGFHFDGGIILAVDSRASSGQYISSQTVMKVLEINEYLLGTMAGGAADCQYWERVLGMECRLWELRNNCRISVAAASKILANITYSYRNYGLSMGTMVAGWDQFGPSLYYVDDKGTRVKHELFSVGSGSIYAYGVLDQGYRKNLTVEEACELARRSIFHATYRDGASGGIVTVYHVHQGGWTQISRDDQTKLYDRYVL
In words: Trypanosoma cruzi proteasome chymotrypsin-like activity (TcProtChymo) assay. Further: in the data most compounds retested in dose-response had high values. Conditions: 9.37 µM. It counts as functional.

For assay [7], the species on record is Homo sapiens. In words: To identify inhibition of the IFN signalling (Jak-Stat) pathway via expression of an eGFP reporter gene under the control of an IFN-stimulated response element (ISRE) containing MxA promoter. It counts as functional. As to conditions: 30 µM.
Assay [8] addresses T4, Tyrosyl-tRNA synthetase, putative (Trypanosoma cruzi (strain CL Brener)) (UniProt Q4DSP6).
T4 sequence (whole entry): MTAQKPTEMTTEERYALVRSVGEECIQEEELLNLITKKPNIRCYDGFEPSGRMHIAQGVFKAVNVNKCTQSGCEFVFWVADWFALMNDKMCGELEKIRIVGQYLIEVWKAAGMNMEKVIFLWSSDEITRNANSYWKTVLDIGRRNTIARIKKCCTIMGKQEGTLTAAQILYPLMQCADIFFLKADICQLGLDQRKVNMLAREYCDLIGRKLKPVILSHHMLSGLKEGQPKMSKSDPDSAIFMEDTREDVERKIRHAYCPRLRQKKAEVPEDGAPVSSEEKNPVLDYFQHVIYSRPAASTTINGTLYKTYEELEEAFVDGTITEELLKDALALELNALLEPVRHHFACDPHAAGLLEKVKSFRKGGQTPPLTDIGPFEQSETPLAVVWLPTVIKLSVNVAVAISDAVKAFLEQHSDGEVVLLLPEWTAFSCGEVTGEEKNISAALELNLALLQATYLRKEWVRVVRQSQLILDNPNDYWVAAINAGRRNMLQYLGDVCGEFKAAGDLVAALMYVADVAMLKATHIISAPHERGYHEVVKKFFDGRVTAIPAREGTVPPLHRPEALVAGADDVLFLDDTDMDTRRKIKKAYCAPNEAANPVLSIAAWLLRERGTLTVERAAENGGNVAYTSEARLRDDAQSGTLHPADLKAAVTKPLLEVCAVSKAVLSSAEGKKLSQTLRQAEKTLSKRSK
In words: Trypanosoma cruzi tyrosyl tRNA synthetase (TcYRS) _High Tyrosine SOP. Further: in the data most compounds retested in dose-response had high values. It counts as functional. As to conditions: 30 µM.

Assay [9] addresses T4, Tyrosyl-tRNA synthetase, putative (Trypanosoma cruzi (strain CL Brener)). In words: Trypanosoma cruzi tyrosyl tRNA synthetase (TcYRS) SOP. It is filed as functional. Conditions: 30 µM.
The target of assay [10] is Chromo domain-containing protein 1 (Saccharomyces cerevisiae (strain ATCC 204508 / S288c) (Baker's yeast)) (UniProt P32657). In words: ScCHD-1 Enzyme Inhibition Assay. Further: in the data most compounds retested in dose-response had high values. Conditions: 30 µM. It is filed as functional.

We go through 12 molecules from ChEMBL document CHEMBL3988442, “University of Dundee, Small-Polar-MMV Screening Library” (2021).

For part of these data: Measured potencies and affinities stand elsewhere.

Chain of Chromo domain-containing protein 1 (Saccharomyces cerevisiae (strain ATCC 204508 / S288c) (Baker's yeast)) (P32657 whole entry, the tested form may be a part): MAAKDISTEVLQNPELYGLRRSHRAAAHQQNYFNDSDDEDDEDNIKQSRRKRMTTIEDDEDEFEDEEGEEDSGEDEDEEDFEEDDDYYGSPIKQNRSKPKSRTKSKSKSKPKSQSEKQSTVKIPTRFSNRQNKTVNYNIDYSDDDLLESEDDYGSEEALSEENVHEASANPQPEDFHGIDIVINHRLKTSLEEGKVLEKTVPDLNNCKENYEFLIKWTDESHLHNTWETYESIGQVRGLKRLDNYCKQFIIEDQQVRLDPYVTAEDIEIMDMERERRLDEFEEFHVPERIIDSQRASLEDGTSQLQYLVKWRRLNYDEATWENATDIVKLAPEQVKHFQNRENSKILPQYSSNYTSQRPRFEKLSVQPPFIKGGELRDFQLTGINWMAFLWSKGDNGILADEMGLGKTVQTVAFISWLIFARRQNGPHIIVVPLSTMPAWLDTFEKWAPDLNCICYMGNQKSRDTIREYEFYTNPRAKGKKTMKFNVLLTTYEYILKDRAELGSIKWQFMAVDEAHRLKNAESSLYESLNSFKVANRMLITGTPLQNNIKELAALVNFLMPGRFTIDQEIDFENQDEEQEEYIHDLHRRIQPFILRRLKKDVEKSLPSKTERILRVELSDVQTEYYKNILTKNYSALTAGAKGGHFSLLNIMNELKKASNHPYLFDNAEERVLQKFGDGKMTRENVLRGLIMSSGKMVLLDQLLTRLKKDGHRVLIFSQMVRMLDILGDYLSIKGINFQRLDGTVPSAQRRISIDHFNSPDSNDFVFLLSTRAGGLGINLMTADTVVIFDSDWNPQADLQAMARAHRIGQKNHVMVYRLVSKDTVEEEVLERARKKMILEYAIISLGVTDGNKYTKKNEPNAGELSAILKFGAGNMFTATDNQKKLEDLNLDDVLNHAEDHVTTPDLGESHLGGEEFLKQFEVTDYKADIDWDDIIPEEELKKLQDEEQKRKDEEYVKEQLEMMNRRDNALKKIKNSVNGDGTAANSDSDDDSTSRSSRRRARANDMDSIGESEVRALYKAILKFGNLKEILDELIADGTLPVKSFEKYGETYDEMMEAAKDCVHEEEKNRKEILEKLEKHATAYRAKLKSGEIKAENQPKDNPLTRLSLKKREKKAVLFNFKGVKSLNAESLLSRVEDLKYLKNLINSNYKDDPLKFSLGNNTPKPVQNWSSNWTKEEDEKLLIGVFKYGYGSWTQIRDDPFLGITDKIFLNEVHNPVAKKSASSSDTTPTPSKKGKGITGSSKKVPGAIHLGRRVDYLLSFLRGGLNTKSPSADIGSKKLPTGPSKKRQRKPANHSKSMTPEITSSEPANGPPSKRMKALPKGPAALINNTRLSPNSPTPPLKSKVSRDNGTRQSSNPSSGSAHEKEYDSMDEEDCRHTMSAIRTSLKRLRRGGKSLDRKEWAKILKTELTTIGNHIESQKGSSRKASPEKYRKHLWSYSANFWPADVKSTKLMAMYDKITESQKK
Chain of Sialic acid-binding Ig-like lectin 9 (Homo sapiens) (Q9Y336 whole entry): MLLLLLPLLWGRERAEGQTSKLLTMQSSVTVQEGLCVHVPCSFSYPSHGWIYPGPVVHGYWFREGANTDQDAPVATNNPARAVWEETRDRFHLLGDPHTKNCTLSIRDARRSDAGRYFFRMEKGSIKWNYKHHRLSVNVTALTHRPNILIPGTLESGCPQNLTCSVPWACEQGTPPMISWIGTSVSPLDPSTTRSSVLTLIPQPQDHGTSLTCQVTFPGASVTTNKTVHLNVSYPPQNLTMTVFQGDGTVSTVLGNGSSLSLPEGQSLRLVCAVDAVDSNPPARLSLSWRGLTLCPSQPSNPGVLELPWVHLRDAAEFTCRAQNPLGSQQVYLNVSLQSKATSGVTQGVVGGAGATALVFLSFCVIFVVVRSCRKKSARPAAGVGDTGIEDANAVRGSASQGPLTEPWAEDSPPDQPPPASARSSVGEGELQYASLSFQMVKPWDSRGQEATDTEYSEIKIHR
Chain of Protein translocase subunit SecA (Escherichia coli (strain K12)) (P10408 whole entry): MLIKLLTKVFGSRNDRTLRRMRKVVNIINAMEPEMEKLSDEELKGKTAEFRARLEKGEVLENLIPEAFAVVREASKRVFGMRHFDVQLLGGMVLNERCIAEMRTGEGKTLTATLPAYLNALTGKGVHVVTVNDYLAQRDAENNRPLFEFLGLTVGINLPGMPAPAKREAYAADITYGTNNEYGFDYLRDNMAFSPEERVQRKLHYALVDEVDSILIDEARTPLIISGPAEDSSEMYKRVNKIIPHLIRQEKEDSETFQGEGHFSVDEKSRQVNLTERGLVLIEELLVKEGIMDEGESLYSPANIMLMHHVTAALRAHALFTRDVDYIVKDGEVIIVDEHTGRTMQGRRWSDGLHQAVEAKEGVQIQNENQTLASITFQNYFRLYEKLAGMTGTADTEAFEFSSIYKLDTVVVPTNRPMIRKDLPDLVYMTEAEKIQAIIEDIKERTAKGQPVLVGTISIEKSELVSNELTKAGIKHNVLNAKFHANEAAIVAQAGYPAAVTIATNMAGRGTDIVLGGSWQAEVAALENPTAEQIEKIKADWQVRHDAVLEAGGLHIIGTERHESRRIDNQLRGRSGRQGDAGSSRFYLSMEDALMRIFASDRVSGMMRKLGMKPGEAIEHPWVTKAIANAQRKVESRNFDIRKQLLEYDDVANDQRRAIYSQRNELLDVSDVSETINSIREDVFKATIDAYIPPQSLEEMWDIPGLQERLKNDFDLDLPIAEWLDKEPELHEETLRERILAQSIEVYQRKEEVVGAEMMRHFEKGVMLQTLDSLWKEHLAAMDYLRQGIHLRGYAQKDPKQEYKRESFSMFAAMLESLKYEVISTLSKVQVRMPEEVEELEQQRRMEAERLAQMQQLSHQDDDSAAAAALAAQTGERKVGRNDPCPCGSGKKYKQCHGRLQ

For `Cc1ccc(C(=O)N2CCCC3(CCCC(=O)N3C)C2)cc1F` (stereo not given), the Percent Effect was -2.74% in assay [1]; 19.5% in [2]; -4.32% in assay [3]; -1.5% in [4]; 4.11% in assay [5]; 14.5% in assay [6]. The Percent Effect is 5.96% in [7], 7.73% in assay [8], 10% in assay [9] and -9.62% in [10].

Regarding `CC(C)c1cc(NC(=O)CN2CCNC(=O)C2)on1`, the Percent Effect was -0.0493% in assay [1]; 26% in assay [2]; -4.98% in assay [3]; -0.933% in [4]; -1.43% in assay [5]; 11.2% in assay [6]. Also, the Percent Effect was 1.34% in assay [7], 7.84% in [8], 21.2% in assay [9] and -9.71% in [10].

As to `CCS(=O)(=O)N(C)CC(=O)Nc1ccc(Br)cn1`, the Percent Effect is -6.17% in [1]; 26.7% in [2]; 0.132% in [3]; -0.402% in assay [4]; -0.444% in assay [5]; 18.2% in assay [6]. Besides, the Percent Effect in assay [7] is 13.7%; in assay [8], 1.58%; in assay [9] it was 12.8%; in assay [10] it was -8.92%.

On to `CCCC(=O)N1CCC2(CC1)CC(NC(C)=O)c1ccccc1O2` (stereo not given), for which the Percent Effect in assay [1] was 0.455%; in assay [2], 1.3%; in assay [3], -0.437%; in assay [4], -4.69%; in assay [5], 7.31%; in assay [6] it was -0.0858%. Besides, the Percent Effect was 6.03% in assay [7], -1.93% in assay [8], -5% in assay [9] and -2.27% in assay [10].

On to `Cc1ccccc1-c1cncc(C2CCN(C(C)C)CC2)n1`, for which the Percent Effect was -10.1% in [1]; 12% in [2]; 6.88% in assay [3]; 3.55% in assay [4]; -1.77% in [5]; 8.37% in assay [6]. Besides, the Percent Effect was -7.37% in assay [7], 7.41% in assay [8], 17.5% in assay [9] and -27.9% in [10].

Consider `N#Cc1cccc(S(=O)(=O)NC(=O)COc2ccc3c(c2)CCC3)c1`, for which the Percent Effect was -4.11% in assay [1]; 12.8% in assay [2]; -9.11% in [3]; 6.48% in assay [4]; -0.82% in [5]; 17% in assay [6]. The Percent Effect was 0.752% in assay [7], 0.478% in [8], 20.5% in assay [9] and -4.5% in assay [10].

For the molecule `CN(Cc1nnc(C2CC2)o1)C1CCN(CCCc2cnn(C)c2)C1` (stereo not given), the Percent Effect is -0.864% in assay [1]; 10.7% in assay [2]; -3.87% in [3]; -2.61% in [4]; -2.22% in assay [5]; 22.1% in [6]. Also, the Percent Effect in assay [7] is 18.5%; in assay [8], 11.1%; in assay [9] it was 15.4%; in assay [10], -5.79%.

With `CC(C)N(C)C(=O)CN1CCCC(c2ccc(C(=O)O)cc2)C1` (stereo not given), the Percent Effect in assay [1] was -2.28%; in assay [2] it was 18.9%; in assay [3] it was -0.275%; in assay [4], 0.485%; in [5], -66.1%; in assay [6] it was 12.3%. The Percent Effect in [7] was 29.1%; in assay [8], 5.85%; in assay [9], 19.5%; in assay [10], -6.15%.

Consider `CN(C(=O)CN1CCOC(Cn2cccn2)C1)c1nccs1` (stereo not given), for which the Percent Effect in assay [1] is -7.38%; in assay [2], 18.2%; in assay [3], 0.761%; in assay [4] it was 4.29%; in [5] it was -4.71%; in assay [6], 11.8%. Besides, the Percent Effect in [7] was -5.33%; in [8], 3.92%; in assay [9], 21.2%; in assay [10], -15%.

`CC(O)CN1CCC(CNCc2ccccc2Br)CC1` (stereo not given): the Percent Effect was -0.126% in [1]; 10.3% in [2]; -8.9% in assay [3]; 11.4% in assay [4]; 1.23% in assay [5]; 10.2% in [6]. Besides, the Percent Effect is 8.18% in assay [7], 4.31% in [8], 20.5% in assay [9] and -5.01% in assay [10].

Regarding `O=C(NCc1cc(O)ncn1)C1COc2ccccc2C1` (stereo not given), the Percent Effect in assay [1] is -3.59%; in assay [2] it was 10.8%; in assay [3] it was 17.9%; in assay [4], 3.59%; in assay [5] it was 12.9%; in assay [6] it was 13%. Further, the Percent Effect in [7] is 9.77%; in assay [8], 5.85%; in assay [9] it was 17.1%; in assay [10], -2.86%.

For the molecule `CC(C)N1CCO[C@H]2CN(C(=O)c3ccoc3)C[C@H]21`, the Percent Effect in assay [1] was -6.85%; in assay [2], 3.9%; in assay [3], -7.81%; in assay [4], -1.66%; in assay [5], 2.43%; in [6], 4.85%. The Percent Effect was determined as 0.754% in assay [7], 5.79% in assay [8], 10.3% in assay [9] and 3.83% in assay [10].
